# In PubChem BioAssay AID1159580 (chemical genetic matrix, 2015):
# Out of some 5,500 compounds screened, about 2,000 (36%) were called active. Roughly 18% stayed inconclusive and do not appear here. The list shows a part of the results. Values without a mark were called inactive. No stated cut-off is given here; in the data, active means normalized growth mostly below about 0.91 (no sharp cut-off); inconclusive means no clear call, values can overlap the other calls; inactive means mostly above about 0.92.
# Test: chemical genetic growth profiling, strain panel (AID 1159580);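 further: tested at 20 µM; growth read once vehicle control cultures reached saturation at 30 °C; 1 = growth at the plate median or of vehicle wells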
# Settings: growth OD
structure (smiles),measurement,setting,value
O=C(O)CN(CC(=O)O)Cc1cc2c(-c3ccccc3C(=O)O)c3cc(CN(CC(=O)O)CC(=O)O)c(=O)cc-3oc2cc1O,normalized growth,"S. cerevisiae deletion strains, locus YJR043C, strain POL32, stronger effect = lower value",1.01
same,normalized growth,"S. cerevisiae deletion strains, locus YJR075W, strain HOC1, stronger effect = lower value",1.03
same,normalized growth,"S. cerevisiae deletion strains, locus YKL009W, strain mrt4, stronger effect = lower value",1.02
same,normalized growth,"S. cerevisiae deletion strains, locus YKL068W, stronger effect = lower value",1.01
same,normalized growth,"S. cerevisiae deletion strains, locus YKL085W, strain MDH1 (second series), stronger effect = lower value",1.01
same,normalized growth,"S. cerevisiae deletion strains, locus YKL085W, strain MDH1, stronger effect = lower value",1.01
same,normalized growth,"S. cerevisiae deletion strains, locus YKL160W, strain elf1, stronger effect = lower value",0.96
same,normalized growth,"S. cerevisiae deletion strains, locus YKL190W, strain CNB1, stronger effect = lower value",1.01
same,normalized growth,"S. cerevisiae deletion strains, locus YKR001C, strain vps1, stronger effect = lower value",1.02
same,normalized growth,"S. cerevisiae deletion strains, locus YKR026C, strain gcn3, stronger effect = lower value",0.986
same,normalized growth,"S. cerevisiae deletion strains, locus YKR091W, strain srl3, stronger effect = lower value",0.965
same,normalized growth,"S. cerevisiae deletion strains, locus YLL001W, strain dnm1, stronger effect = lower value",0.984
same,normalized growth,"S. cerevisiae deletion strains, locus YLL026W, stronger effect = lower value",0.987
same,normalized growth,"S. cerevisiae deletion strains, locus YLL041C, strain sdh2, stronger effect = lower value",0.974
same,normalized growth,"S. cerevisiae deletion strains, locus YLR027C, strain aat2, stronger effect = lower value",0.969
same,normalized growth,"S. cerevisiae deletion strains, locus YLR039C, strain RIC1, stronger effect = lower value",1.05
same,normalized growth,"S. cerevisiae deletion strains, locus YLR058C, strain SHM2, stronger effect = lower value",1
same,normalized growth,"S. cerevisiae deletion strains, locus YLR102C, strain apc9, stronger effect = lower value",1.03
same,normalized growth,"S. cerevisiae deletion strains, locus YLR221C, strain rsa3, stronger effect = lower value",0.984
same,normalized growth,"S. cerevisiae deletion strains, locus YLR258W, strain gsy2, stronger effect = lower value",0.967
same,normalized growth,"S. cerevisiae deletion strains, locus YLR262C, strain YPT6 (second series), stronger effect = lower value",0.817 (active)
same,normalized growth,"S. cerevisiae deletion strains, locus YLR262C, strain YPT6, stronger effect = lower value",1.06
same,normalized growth,"S. cerevisiae deletion strains, locus YLR268W, strain sec22, stronger effect = lower value",1.01
same,normalized growth,"S. cerevisiae deletion strains, locus YLR320W, strain mms22, stronger effect = lower value",0.973
same,normalized growth,"S. cerevisiae deletion strains, locus YLR330W, strain CHS5, stronger effect = lower value",1.01
same,normalized growth,"S. cerevisiae deletion strains, locus YLR342W, strain FKS1 (second series), stronger effect = lower value",1
same,normalized growth,"S. cerevisiae deletion strains, locus YLR342W, strain FKS1, stronger effect = lower value",0.964
same,normalized growth,"S. cerevisiae deletion strains, locus YLR357W, strain rsc2, stronger effect = lower value",0.896
same,normalized growth,"S. cerevisiae deletion strains, locus YLR370C, strain arc18, stronger effect = lower value",0.964
same,normalized growth,"S. cerevisiae deletion strains, locus YLR371W, strain rom2, stronger effect = lower value",1.02
same,normalized growth,"S. cerevisiae deletion strains, locus YLR384C, strain iki3, stronger effect = lower value",0.973
same,normalized growth,"S. cerevisiae deletion strains, locus YLR418C, strain cdc73, stronger effect = lower value",1.03
same,normalized growth,"S. cerevisiae deletion strains, locus YML016C, strain PPZ1, stronger effect = lower value",1.01
same,normalized growth,"S. cerevisiae deletion strains, locus YML032C, strain rad52, stronger effect = lower value",1.03
same,normalized growth,"S. cerevisiae deletion strains, locus YML120C, strain ndi1, stronger effect = lower value",0.968
same,normalized growth,"S. cerevisiae deletion strains, locus YML124C, strain tub3, stronger effect = lower value",1.02
same,normalized growth,"S. cerevisiae deletion strains, locus YMR058W, strain fet3, stronger effect = lower value",0.466 (active)
same,normalized growth,"S. cerevisiae deletion strains, locus YMR078C, strain ctf18, stronger effect = lower value",1.03
same,normalized growth,"S. cerevisiae deletion strains, locus YMR125W, strain sto1, stronger effect = lower value",1.01
same,normalized growth,"S. cerevisiae deletion strains, locus YMR129W, stronger effect = lower value",0.964
same,normalized growth,"S. cerevisiae deletion strains, locus YMR205C, strain PFK2, stronger effect = lower value",0.989
same,normalized growth,"S. cerevisiae deletion strains, locus YMR223W, strain ubp8, stronger effect = lower value",1
same,normalized growth,"S. cerevisiae deletion strains, locus YMR231W, strain pep5, stronger effect = lower value",0.942
same,normalized growth,"S. cerevisiae deletion strains, locus YMR263W, strain SAP30, stronger effect = lower value",1.02
same,normalized growth,"S. cerevisiae deletion strains, locus YMR307W, strain GAS1, stronger effect = lower value",0.947
same,normalized growth,"S. cerevisiae deletion strains, locus YNL067W, strain RPL9B, stronger effect = lower value",1.03
same,normalized growth,"S. cerevisiae deletion strains, locus YNL071W, strain lat1, stronger effect = lower value",0.973
same,normalized growth,"S. cerevisiae deletion strains, locus YNL128W, strain TEP1, stronger effect = lower value",0.96
same,normalized growth,"S. cerevisiae deletion strains, locus YNL153C, strain GIM3, stronger effect = lower value",0.998
same,normalized growth,"S. cerevisiae deletion strains, locus YNL209W, strain ssb2, stronger effect = lower value",0.911 (active)
same,normalized growth,"S. cerevisiae deletion strains, locus YNL233W, strain BNI4, stronger effect = lower value",0.994
same,normalized growth,"S. cerevisiae deletion strains, locus YNL248C, strain rpa49, stronger effect = lower value",1.02
same,normalized growth,"S. cerevisiae deletion strains, locus YNL250W, strain rad50, stronger effect = lower value",1.01
same,normalized growth,"S. cerevisiae deletion strains, locus YNL271C, strain bni1, stronger effect = lower value",1.01
same,normalized growth,"S. cerevisiae deletion strains, locus YNL298W, strain CLA4, stronger effect = lower value",1.04
same,normalized growth,"S. cerevisiae deletion strains, locus YNL307C, strain MCK1, stronger effect = lower value",1.03
same,normalized growth,"S. cerevisiae deletion strains, locus YNL322C, strain KRE1 (second series), stronger effect = lower value",0.967
same,normalized growth,"S. cerevisiae deletion strains, locus YNL322C, strain KRE1, stronger effect = lower value",1.01
same,normalized growth,"S. cerevisiae deletion strains, locus YNR049C, strain mso1, stronger effect = lower value",0.956
same,normalized growth,"S. cerevisiae deletion strains, locus YNR052C, strain pop2, stronger effect = lower value",1.02
same,normalized growth,"S. cerevisiae deletion strains, locus YOL006C, strain TOP1, stronger effect = lower value",1
same,normalized growth,"S. cerevisiae deletion strains, locus YOL012C, strain htz1",1.12
same,normalized growth,"S. cerevisiae deletion strains, locus YOL147C, strain pex11, stronger effect = lower value",1.02
same,normalized growth,"S. cerevisiae deletion strains, locus YOR001W, strain rrp6, stronger effect = lower value",0.939
same,normalized growth,"S. cerevisiae deletion strains, locus YOR061W, strain CKA2, stronger effect = lower value",1
same,normalized growth,"S. cerevisiae deletion strains, locus YOR069W, strain VPS5, stronger effect = lower value",1.01
same,normalized growth,"S. cerevisiae deletion strains, locus YOR070C, strain gyp1, stronger effect = lower value",0.986
same,normalized growth,"S. cerevisiae deletion strains, locus YOR080W, strain dia2, stronger effect = lower value",0.947
same,normalized growth,"S. cerevisiae deletion strains, locus YOR083W, strain WHI5, stronger effect = lower value",0.958
same,normalized growth,"S. cerevisiae deletion strains, locus YOR106W, strain vam3, stronger effect = lower value",0.773 (active)
same,normalized growth,"S. cerevisiae deletion strains, locus YOR136W, strain idh2, stronger effect = lower value",1.02
same,normalized growth,"S. cerevisiae deletion strains, locus YOR144C, strain elg1, stronger effect = lower value",1.02
same,normalized growth,"S. cerevisiae deletion strains, locus YOR184W, strain ser1, stronger effect = lower value",1.03
same,normalized growth,"S. cerevisiae deletion strains, locus YOR265W, strain rbl2, stronger effect = lower value",0.984
same,normalized growth,"S. cerevisiae deletion strains, locus YOR270C, strain vph1, stronger effect = lower value",0.764 (active)
same,normalized growth,"S. cerevisiae deletion strains, locus YOR290C, strain snf2, stronger effect = lower value",0.904
same,normalized growth,"S. cerevisiae deletion strains, locus YOR316C, strain cot1, stronger effect = lower value",1.02
same,normalized growth,"S. cerevisiae deletion strains, locus YPL051W, strain arl3, stronger effect = lower value",0.867 (active)
same,normalized growth,"S. cerevisiae deletion strains, locus YPL055C, strain LGE1, stronger effect = lower value",0.974
same,normalized growth,"S. cerevisiae deletion strains, locus YPL078C, strain atp4, stronger effect = lower value",0.939
same,normalized growth,"S. cerevisiae deletion strains, locus YPL106C, strain sse1, stronger effect = lower value",0.87
same,normalized growth,"S. cerevisiae deletion strains, locus YPL240C, strain hsp82, stronger effect = lower value",0.971
same,normalized growth,"S. cerevisiae deletion strains, locus YPL241C, strain CIN2, stronger effect = lower value",0.987
same,normalized growth,"S. cerevisiae deletion strains, locus YPR119W, strain clb2, stronger effect = lower value",1.02
same,normalized growth,"S. cerevisiae deletion strains, locus YPR141C, strain kar3, stronger effect = lower value",1.02
same,normalized growth,"S. cerevisiae deletion strains, locus YPR163C, strain tif3, stronger effect = lower value",1.01
same,normalized growth,"S. cerevisiae deletion strains, locus YPR167C, strain met16, stronger effect = lower value",1.03
same,normalized growth,"S. cerevisiae deletion strains, strain wtn01, stronger effect = lower value",1.01
same,normalized growth,"S. cerevisiae strains, strain wild type, stronger effect = lower value",0.999
